In PubChem BioAssay (NCATS):
Records with an inconclusive call do not appear. Entries that show only a call come without a potency. The source made the active and inactive calls. Unless noted, calls follow the shape of the dose curve; as a rule, active = well fitted curve in the direction sought with a large enough effect; inconclusive = small, poorly fitted or top-dose-only effect, or another doubt; inactive = no such curve, though single readings can be large; an effect the other way counts as inactive or inconclusive.

What was measured:
[1] = Cytometric Cell-Based qHTS for Inhibitors of the mTORC1 Signaling Pathway in MEF (Tsc2-/-, p53-/-) Cells (AID 2660);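 also: Tsc2 and p53 null MEFs carrying empty vector with compound for 24 h; percent of cells above a phospho-rpS6 to PI ratio cutoff in each well; series mostly up to about 38 µM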
Method in brief: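 Readout: Alexa-488 phospho-rpS6 (Ser235/236) intensity divided by PI intensity, thresholded against 7.5 nM rapamycin wells and reported as % positive cells. PI cell count served as the viability measure. Compound exposure was 24 hrs at 37 degree Celsius.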

[2] = High Content Imaging Cell-Based qHTS for Inhibitors of the mTORC1 Signaling Pathway in MEF (Tsc2-/-, p53-/-) Cells (AID 2666);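 also: percent of cells scored positive for phospho-rpS6 Ser235/236 immunostaining by imaging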
Method in brief: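 MEF Tsc2-/- p53-/- (empty vector), DMEM/10% FBS; cpd 24 h 37 °C; PFA fix, Alexa-488 p-rpS6 S235/236 Ab, Hoechst; imaged; rapamycin-defined inhibition; % positive cells/well.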

[3] = High Content Imaging Cell-Based qHTS for Inhibitors of the mTORC1 Signaling Pathway in MEF Cells (AID 2667);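 also: Tsc2-/- p53-/- MEFs stably re-expressing wild-type Tsc2 exposed 24 h; series mostly up to about 38 µM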
Method in brief: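 Read-out is the share of phospho-rpS6-positive cells per well, from Hoechst-normalized Alexa-488 Ser235/236 staining imaged on IN Cell. Cells: WT Tsc2-expressing Tsc2-/-, p53-/- MEFs exposed to compound for 24 hrs.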

[4] = Validation screen for small molecules that induce DNA re-replication in MCF 10A normal breast cells (AID 463097); also: nearly all actives have a fitted effect of over 60% in size; also: potency is read from the fitted curve at half-maximal effect
Method in brief: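 Following 48 hr compound incubation (37 C, 5% CO2), MCF 10A cells receive Hoechst for 40 min at 37 C. Nuclei are then scanned (excitation 405 nm, emission 500-530 nm) for total fluorescence intensity.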

[5] = target: Ubiquitin carboxyl-terminal hydrolase 2 (Homo sapiens) (UniProt O75604); assay: qHTS Validation Assay for Inhibitors of Ubiquitin-specific Protease USP2a Using CHOP2 as the Reporter (AID 463106)
Chain of Ubiquitin carboxyl-terminal hydrolase 2 (Homo sapiens) (O75604 whole entry, looked up): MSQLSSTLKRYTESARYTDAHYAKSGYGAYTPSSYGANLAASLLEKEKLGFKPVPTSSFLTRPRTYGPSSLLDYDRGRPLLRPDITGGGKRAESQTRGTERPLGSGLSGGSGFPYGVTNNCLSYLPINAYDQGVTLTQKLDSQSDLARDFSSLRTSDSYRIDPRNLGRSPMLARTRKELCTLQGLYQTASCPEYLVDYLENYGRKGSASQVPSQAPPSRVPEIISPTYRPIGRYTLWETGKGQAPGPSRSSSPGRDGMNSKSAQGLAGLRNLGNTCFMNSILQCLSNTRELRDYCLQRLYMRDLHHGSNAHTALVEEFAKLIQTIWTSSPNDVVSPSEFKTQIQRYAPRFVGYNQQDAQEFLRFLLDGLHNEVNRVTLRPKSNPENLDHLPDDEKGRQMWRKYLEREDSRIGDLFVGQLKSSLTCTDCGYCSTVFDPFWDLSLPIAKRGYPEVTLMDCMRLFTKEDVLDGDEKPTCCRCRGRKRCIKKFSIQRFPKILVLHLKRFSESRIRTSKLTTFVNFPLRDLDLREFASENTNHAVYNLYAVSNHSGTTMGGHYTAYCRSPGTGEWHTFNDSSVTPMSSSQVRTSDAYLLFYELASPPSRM
Method in brief: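 Fluorescence read-out at Ex 485nm/Em 531nm after 60min RT, following addition of 25nM Ub-CHOP2 plus 25nM reporter substrate to USP2 core (10nM) pretreated 30min with compound. Data normalized to NEM full inhibition; concentration-response curves fitted.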

[6] = target: DNA polymerase III PolC-type (Bacillus subtilis (strain 168)) (UniProt P13267); assay: qHTS Validation Assay for the Inhibitors of DNA Replication in Gram-Positive Bacteria (AID 485295);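 also: reconstituted holoenzyme with PolC plus beta clamp SSB and primase; PicoGreen fluorescence of double-stranded DNA made on primed circular M13 template; series mostly up to about 57 µM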
Method in brief: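 Inhibition of DNA synthesis by the reconstituted PolC holoenzyme, monitored through PicoGreen staining of dsDNA formed from ssM13Gori, dNTPs and NTPs, with compound preincubation and room-temperature reaction.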

[7] = target: Tumor susceptibility gene 101 protein (Homo sapiens) (UniProt Q99816); assay: qHTS Validation Assay for Iinhibitors of HIV-1 Budding by Blocking the Interaction of PTAP/TSG101 (AID 485342; calls by dose curve)
Chain of Tumor susceptibility gene 101 protein (Homo sapiens) (Q99816 whole entry, looked up, the tested form may be a part): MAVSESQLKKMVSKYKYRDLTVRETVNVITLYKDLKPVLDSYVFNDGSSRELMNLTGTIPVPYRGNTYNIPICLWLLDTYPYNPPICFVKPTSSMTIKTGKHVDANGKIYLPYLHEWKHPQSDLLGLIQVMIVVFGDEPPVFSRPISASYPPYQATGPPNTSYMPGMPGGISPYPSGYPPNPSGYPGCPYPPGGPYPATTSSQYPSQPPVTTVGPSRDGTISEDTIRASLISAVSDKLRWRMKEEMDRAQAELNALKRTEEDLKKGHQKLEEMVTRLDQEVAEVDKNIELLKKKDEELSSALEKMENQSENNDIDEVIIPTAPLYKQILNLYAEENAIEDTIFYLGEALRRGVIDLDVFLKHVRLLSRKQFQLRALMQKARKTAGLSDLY
Method in brief: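 Compound wells held the Tsg101 binding domain (10 uM) and a FITC-conjugated PTAP peptide (50 nM) in buffer at pH 7.5 containing 0.15 M NaCl and 0.01% Tween 20; polarization was recorded after 20 min, r.t.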

[8] = qHTS Validation Assay to Find Inhibitors of Chronic Active B-Cell Receptor Signaling (AID 485345; active = well fitted curve in the direction sought with a large enough effect in the main read-out, with a control signal flat, not every such curve was filed as active)
Method in brief: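 TMD8 ABC-DLBCL cells stably carrying doxycycline-inducible IkappaBalpha–green luciferase fusion plus unfused red luciferase; compounds 46 uM to 3 nM, 4 h at 37C with doxycycline. Corrected green/red luminescence ratio normalized to 10 uM MG-132 and basal cell wells; curves fitted.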

[9] = target: Beta-2 adrenergic receptor (Homo sapiens) (UniProt P07550); assay: qHTS validation assay of beta-arrestin-biased ligands of beta2-adrenergic receptor (AID 485366)
Chain of Beta-2 adrenergic receptor (Homo sapiens) (P07550 whole entry, looked up): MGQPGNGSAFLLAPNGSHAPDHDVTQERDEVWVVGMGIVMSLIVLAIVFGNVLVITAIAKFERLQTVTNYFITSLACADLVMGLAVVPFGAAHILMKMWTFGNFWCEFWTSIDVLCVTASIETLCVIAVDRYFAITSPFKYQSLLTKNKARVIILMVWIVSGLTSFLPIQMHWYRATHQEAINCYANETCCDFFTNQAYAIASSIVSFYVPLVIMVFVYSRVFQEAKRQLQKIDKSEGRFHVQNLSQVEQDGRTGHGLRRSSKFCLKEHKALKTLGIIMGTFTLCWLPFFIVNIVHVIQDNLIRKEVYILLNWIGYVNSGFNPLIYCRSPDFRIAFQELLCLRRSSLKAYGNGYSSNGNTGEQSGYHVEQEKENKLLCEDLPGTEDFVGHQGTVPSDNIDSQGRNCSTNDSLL
Method in brief: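 Agonist activity is measured as luciferase luminescence downstream of beta-arrestin recruitment to recombinant beta2-AR in Tango cells. Exposure lasts 18 hr at 37 degrees C, and curves are categorized by r2, response size and activity.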

[10] = target: ATP-dependent 6-phosphofructokinase (Trypanosoma brucei brucei) (UniProt O15648); assay: qHTS Validation Assay to Find Inhibitors of T. brucei phosphofructokinase (AID 485368)
Chain of ATP-dependent 6-phosphofructokinase (Trypanosoma brucei brucei) (O15648 whole entry, looked up): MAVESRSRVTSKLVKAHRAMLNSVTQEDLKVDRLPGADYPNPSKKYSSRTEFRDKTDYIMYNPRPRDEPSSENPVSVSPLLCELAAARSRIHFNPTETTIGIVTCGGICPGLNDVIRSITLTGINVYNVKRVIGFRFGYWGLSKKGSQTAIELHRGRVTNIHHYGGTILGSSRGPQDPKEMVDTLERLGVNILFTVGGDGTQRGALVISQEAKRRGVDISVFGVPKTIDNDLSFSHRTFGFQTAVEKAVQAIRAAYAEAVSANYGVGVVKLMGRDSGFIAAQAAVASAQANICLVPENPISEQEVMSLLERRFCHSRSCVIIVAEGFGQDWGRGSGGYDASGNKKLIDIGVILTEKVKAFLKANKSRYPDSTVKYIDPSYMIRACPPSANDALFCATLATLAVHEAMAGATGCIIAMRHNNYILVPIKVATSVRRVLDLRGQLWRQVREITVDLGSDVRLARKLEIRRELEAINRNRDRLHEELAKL
Method in brief: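 Inhibition derived from concentration-response curves of luminescence, ranked by r2, response size and curve class; the underlying reaction used 1.25 nM PFK, 0.1 mM ATP and 0.5 mM F6P, 45 min, room temperature.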

[11] = target: Thioredoxin reductase 1, cytoplasmic (Rattus norvegicus) (UniProt O89049); assay: qHTS Assay for Substrates of Mammalian Selenoprotein Thioredoxin Reductase 1 (TrxR1) (AID 488772);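 also: series mostly up to about 57 µM; a drop in NADPH fluorescence below the no-compound background marks a TrxR1 substrate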
Chain of Thioredoxin reductase 1, cytoplasmic (Rattus norvegicus) (O89049 whole entry, looked up): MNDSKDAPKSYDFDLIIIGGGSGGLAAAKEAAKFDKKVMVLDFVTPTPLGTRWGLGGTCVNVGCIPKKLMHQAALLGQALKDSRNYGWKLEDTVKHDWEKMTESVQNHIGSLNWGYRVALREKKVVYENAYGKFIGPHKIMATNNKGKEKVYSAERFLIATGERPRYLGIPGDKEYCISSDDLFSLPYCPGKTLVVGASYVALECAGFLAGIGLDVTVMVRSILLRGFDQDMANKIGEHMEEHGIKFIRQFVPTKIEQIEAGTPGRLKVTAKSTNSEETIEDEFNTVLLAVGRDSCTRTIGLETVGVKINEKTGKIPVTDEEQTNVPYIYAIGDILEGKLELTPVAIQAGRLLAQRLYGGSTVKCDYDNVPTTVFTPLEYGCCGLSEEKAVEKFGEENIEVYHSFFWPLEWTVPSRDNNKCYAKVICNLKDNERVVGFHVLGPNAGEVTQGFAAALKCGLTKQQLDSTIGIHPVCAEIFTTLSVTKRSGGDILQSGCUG
Method in brief: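 In this dual-purpose format, potential substrates are identified from the first fluorescence read after selenite addition, not from the 8-minute delta. Rat enzyme is preincubated with NADPH and then with compound at ~22 deg C.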

[12] = target: Thioredoxin reductase 1, cytoplasmic (Rattus norvegicus) (UniProt O89049); assay: qHTS Assay for Inhibitors of Mammalian Selenoprotein Thioredoxin Reductase 1 (TrxR1) (AID 488773); details: Potency: inhibition;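 also: drop in NADPH fluorescence over an 8 min run after selenite addition; series mostly up to about 57 µM; nearly all actives have a fitted effect of over 40% in size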
Method in brief: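 Inhibition is scored from the loss of NADPH fluorescence between first and last reads of an 8-min kinetic run. Selenite (400 uM) was the substrate, added after 15 min compound preincubation at room temperature.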

[13] = target: Flap endonuclease 1 (Homo sapiens) (UniProt P39748); assay: qHTS Validation Assay for the Inhibitors of Human Flap endonuclease 1 (FEN1) (AID 488816)
Chain of Flap endonuclease 1 (Homo sapiens) (P39748 whole entry, looked up): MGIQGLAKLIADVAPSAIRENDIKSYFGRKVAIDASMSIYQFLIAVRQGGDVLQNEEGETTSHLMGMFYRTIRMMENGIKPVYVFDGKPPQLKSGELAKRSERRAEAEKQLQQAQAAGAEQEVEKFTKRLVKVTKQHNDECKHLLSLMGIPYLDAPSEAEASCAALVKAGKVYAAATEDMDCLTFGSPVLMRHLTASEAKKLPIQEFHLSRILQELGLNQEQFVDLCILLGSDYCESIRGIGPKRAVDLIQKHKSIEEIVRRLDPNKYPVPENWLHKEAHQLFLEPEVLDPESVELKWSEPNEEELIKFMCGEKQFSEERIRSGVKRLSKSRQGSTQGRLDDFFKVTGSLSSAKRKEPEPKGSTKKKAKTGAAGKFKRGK
Method in brief: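 Enzyme reagent 10 nM; cpds pinned; 15 min RT preinc.; substrate 50 nM final; reads t=0 and 15 min; no-enzyme buffer wells as neg. control; normalized data, 4-parameter Hill fit.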

[14] = target: M-phase phosphoprotein 8 (Homo sapiens) (UniProt Q99549); assay: qHTS Validation Assay for Inhibitors for MPP8 Chromodomain Interactions with Methylated Histone Tails (AID 488949); also: nearly all actives have a fitted effect of over 55% in size; also: potency is read from the fitted curve at half-maximal effect
Chain of M-phase phosphoprotein 8 (Homo sapiens) (Q99549 whole entry, looked up): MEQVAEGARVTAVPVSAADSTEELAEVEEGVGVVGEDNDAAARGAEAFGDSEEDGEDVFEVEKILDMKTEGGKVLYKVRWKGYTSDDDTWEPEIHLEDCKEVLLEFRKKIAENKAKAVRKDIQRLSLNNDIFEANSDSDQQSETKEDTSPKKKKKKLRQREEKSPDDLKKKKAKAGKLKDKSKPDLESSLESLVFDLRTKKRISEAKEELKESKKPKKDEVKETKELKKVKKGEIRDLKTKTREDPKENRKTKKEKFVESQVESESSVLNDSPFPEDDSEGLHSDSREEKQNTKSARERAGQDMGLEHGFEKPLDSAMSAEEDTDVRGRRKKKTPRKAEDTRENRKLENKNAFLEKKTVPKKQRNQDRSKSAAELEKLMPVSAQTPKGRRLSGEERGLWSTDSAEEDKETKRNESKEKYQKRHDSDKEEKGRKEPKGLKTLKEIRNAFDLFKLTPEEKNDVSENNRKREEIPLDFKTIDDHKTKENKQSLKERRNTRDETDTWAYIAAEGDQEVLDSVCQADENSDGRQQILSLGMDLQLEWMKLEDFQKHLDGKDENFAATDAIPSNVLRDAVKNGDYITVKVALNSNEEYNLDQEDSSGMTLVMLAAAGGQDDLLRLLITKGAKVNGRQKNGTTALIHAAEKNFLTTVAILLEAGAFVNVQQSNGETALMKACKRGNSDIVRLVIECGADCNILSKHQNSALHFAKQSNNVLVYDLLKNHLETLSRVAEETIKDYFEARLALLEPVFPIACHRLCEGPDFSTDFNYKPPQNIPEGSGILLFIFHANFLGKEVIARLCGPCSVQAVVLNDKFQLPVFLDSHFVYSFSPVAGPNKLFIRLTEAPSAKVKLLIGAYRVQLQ
Method in brief: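 Chemiluminescent proximity assay: histidine-tag capture via nickel acceptor beads, biotin peptide via streptavidin donor beads. Protein and peptide each at 50 nM, pH 7.4, with 30 min incubations at room temperature for complex formation, compound exposure and bead binding.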

[15] = target: Chromobox protein homolog 1 (Homo sapiens) (UniProt P83916); assay: qHTS Validation Assay for Inhibitors of HP1-beta Chromodomain Interactions with Methylated Histone Tails (AID 488953); also: nearly all actives have a fitted effect of over 50% in size; also: potency is read from the fitted curve at half-maximal effect
Chain of Chromobox protein homolog 1 (Homo sapiens) (P83916 whole entry, looked up): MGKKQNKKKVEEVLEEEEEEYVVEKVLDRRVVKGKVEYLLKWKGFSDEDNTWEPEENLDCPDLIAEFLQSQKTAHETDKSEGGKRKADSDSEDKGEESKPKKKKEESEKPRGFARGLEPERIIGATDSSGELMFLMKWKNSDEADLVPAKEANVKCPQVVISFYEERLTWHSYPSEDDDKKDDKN
Method in brief: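 Compounds pinned into a preassembled complex of HP1-beta and trimethyl-K9 histone H3(1-18) biotin peptide (50 nM each; PBS pH 7.4, 0.01% Tween-20). After 30 min, bead-based AlphaScreen detection followed.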

[16] = target: Methanococcus maripaludis chaperonin (MmCpn) (UniProt Q6LX38); assay: High-Throughput Screening for Modulators of Cytosolic Chaperonin Activity: MmCpn Primary Screen (AID 488978)
Chain of Methanococcus maripaludis chaperonin (MmCpn) (Q6LX38 1-543): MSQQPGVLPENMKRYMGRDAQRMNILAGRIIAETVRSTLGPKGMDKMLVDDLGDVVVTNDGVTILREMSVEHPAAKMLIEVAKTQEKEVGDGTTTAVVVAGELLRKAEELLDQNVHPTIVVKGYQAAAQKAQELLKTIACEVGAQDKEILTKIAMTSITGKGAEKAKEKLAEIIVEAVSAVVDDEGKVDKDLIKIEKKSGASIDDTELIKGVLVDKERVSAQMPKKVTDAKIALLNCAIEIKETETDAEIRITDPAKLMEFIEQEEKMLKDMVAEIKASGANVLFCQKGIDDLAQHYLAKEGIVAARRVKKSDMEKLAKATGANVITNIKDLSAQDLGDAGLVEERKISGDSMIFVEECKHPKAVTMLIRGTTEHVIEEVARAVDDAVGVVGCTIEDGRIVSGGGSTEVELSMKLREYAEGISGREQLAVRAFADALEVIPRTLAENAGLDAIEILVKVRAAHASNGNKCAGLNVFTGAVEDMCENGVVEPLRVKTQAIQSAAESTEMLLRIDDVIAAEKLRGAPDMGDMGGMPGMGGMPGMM
Method in brief: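 HTRF readout (320 nm excitation, 590/665 nm emission) of ADP generated by 50 nM MmCpn hydrolysing 30 uM ATP during 10 min at 37C; compound preincubated 5 min RT.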

[17] = Cytometry Cell-Based qHTS for Inhibitors of the mTORC1 Signaling Pathway in MEF cells (AID 2668);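 also: Tsc2-/- p53-/- mouse embryonic fibroblasts stably re-expressing wild-type Tsc2; percent cells positive for phospho-rpS6 Ser235/236 relative to propidium iodide stain; series mostly up to about 38 µM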
Method in brief: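 In MEFs grown in DMEM + 10% FBS, a 24 hrs compound exposure preceded imaging of phospho-rpS6 Ser235/236 by laser-scanning cytometry.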

[18] = Quantitative high throughput screen for delayed death inhibitors of the malarial parasite plastid, 48 hour incubation (AID 488752); also: nearly all actives have a fitted effect of over 65% in size; also: potency is read from the fitted curve at half-maximal effect
Method in brief: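 Cultures: infected erythrocytes at final 2% hematocrit and 0.1% parasitemia in Albumax-supplemented RPMI. Parasites express integrated firefly luciferase. Incubation with compound lasts 48 h before luminescent detection of remaining reporter activity.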

[19] = Quantitative high throughput screen for delayed death inhibitors of the malarial parasite plastid, 96 hour incubation (AID 488745); also: nearly all actives have a fitted effect of over 70% in size; also: potency is read from the fitted curve at half-maximal effect
Method in brief: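 Two-generation (96 h) exposure of luciferase-reporter P. falciparum in erythrocytes, 2% hematocrit, 0.1% parasitemia final, 37 C, 5% CO2, RPMI 1640 with 0.5% Albumax. Growth inhibition scored by reduced luminescence.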

In the case of `c1ccc(CN2CCC3(CCCc4ccccc43)CC2)cc1`, the outcome [1] was “inactive”, the Potency [2] was “inactive” and the Potency [3] was “inactive”. For the same compound, the Potency [4] was “inactive”, the Potency [5] was “inactive” and the Potency [6] was “inactive”. For the same compound, the outcome [7] was “inactive”, the outcome [8] was “inactive” and the outcome [9] was “inactive”. For the same compound, the Potency [10] was “inactive”, the outcome [11] was “inactive” and the Potency [12] was “inactive”. For the same compound, the Potency [13] was “inactive”, the Potency [14] was “inactive” and the Potency [15] was “inactive”. The outcome [16] was “inactive”.
In the case of `CCCC(=O)NCCc1c2n(c3ccc(OC)cc13)CCCc1ccccc1-2`, the outcome [1] was “inactive”, the Potency [2] was “inactive” and the Potency [3] was “inactive”. For the same compound, the Potency [17] was “inactive”, the outcome [7] was “inactive” and the outcome [9] was “inactive”. The Potency [10] was “inactive”, the Potency [18] was “inactive” and the Potency [13] was “inactive”. The Potency [14] was 28.2 µM (active), the Potency [15] was 35.5 µM (active) and the outcome [16] was “inactive”.
For `CC(O)C(O)[C@H]1CNc2nc(N)[nH]c(=O)c2N1` (stereo partly specified), the outcome [1] was “inactive”, the Potency [2] was “inactive” and the Potency [3] was “inactive”. For the same compound, the Potency [17] was “inactive”, the Potency [6] was “inactive” and the outcome [7] was “inactive”. For the same compound, the outcome [9] was “inactive”, the outcome [11] was “inactive” and the Potency [12] was “inactive”. For the same compound, the Potency [13] was “inactive”, the Potency [14] was “inactive” and the Potency [15] was “inactive”. The outcome [16] was “inactive”.
In the case of `CCCc1c(-c2ccc(O)cc2)nn(-c2ccc(O)cc2)c1-c1ccc(O)cc1`, the outcome [1] was “inactive”, the Potency [2] was “inactive” and the Potency [3] was “inactive”. For the same compound, the Potency [17] was “inactive”, the outcome [9] was “inactive” and the Potency [18] was “inactive”. For the same compound, the outcome [11] was “inactive”, the Potency [13] was “inactive” and the Potency [14] was “inactive”. For the same compound, the outcome [16] was “inactive”.
With `Brc1c(Br)c(Br)c2[nH]cnc2c1Br` the outcome [1] was “inactive”, the Potency [2] was “inactive” and the Potency [3] was “inactive”. The Potency [17] was “inactive”, the Potency [5] was “inactive” and the Potency [6] was “inactive”. The outcome [7] was “inactive”, the Potency [10] was “inactive” and the Potency [13] was “inactive”. For the same compound, the Potency [14] was “inactive”, the Potency [15] was “inactive” and the outcome [16] was “inactive”.
In the case of `CCCCCCN(CCCCCC)C(=O)Cc1c(-c2ccc(F)cc2)[nH]c2ccccc12`, the outcome [1] was “inactive”, the Potency [2] was “inactive” and the Potency [3] was “inactive”. For the same compound, the Potency [4] was “inactive”, the Potency [5] was “inactive” and the Potency [6] was “inactive”. The outcome [7] was “inactive”, the outcome [8] was “inactive” and the outcome [9] was “inactive”. The Potency [10] was “inactive”, the Potency [19] was 3.7 µM (active) and the Potency [18] was 5.22 µM (active). The outcome [11] was “inactive”, the Potency [12] was “inactive” and the Potency [13] was “inactive”. The Potency [14] was “inactive”, the Potency [15] was “inactive” and the outcome [16] was “inactive”.
For `O=c1cc(-c2ccccc2)[nH]c2nc(Cl)ccc12`, the outcome [1] was “inactive”, the Potency [2] was “inactive” and the Potency [3] was “inactive”. The Potency [4] was 6.31 µM (active), the Potency [5] was “inactive” and the Potency [6] was “inactive”. For the same compound, the outcome [7] was “inactive”, the outcome [9] was “inactive” and the Potency [19] was “inactive”. For the same compound, the outcome [11] was “inactive”, the Potency [12] was “inactive” and the Potency [13] was “inactive”. For the same compound, the Potency [14] was “inactive”, the Potency [15] was “inactive” and the outcome [16] was “inactive”.
